miR122 inh: raises miR-122 sensor activity in Huh7 cells; 340,000 tested, 0.14% active; activation, % at 12.5 µM; AID 623901; Huh7 psiCHECK-miR122 Renilla luciferase sensor, 48 h;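 active = mean activation of 30% or more, with every replicate also reaching 30%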;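 note: 0% = median of neutral control wells and 100% = median of positive control wells; higher luciferase signal means stronger suppression of miR-122 activity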
Numbers without * were called inactive. Shown is part of a subset that was picked to be rich in hits.

SMILES | miR122 inh
C[C@@H]1CN([C@@H](C)CO)C(=O)c2cccc(NC(=O)C3CCCCC3)c2O[C@@H]1CN(C)Cc1ccc(C(=O)Nc2ccccc2N)cc1 | -166.4
CO[C@@H]1CN(C)C(=O)c2cc(NC(C)=O)ccc2OC[C@@H](C)N(C(=O)c2ccccc2)C[C@@H]1C | -3.2
O=S(=O)(c1ccccc1)N1C[C@H]2[C@@H](c3ccccc31)[C@@H](CO)N2Cc1ccc2c(c1)OCO2 | -140.0
C/C=C/c1cnc2c(c1)C(=O)N([C@H](C)CO)C[C@@H](C)[C@H](CN(C)CC1CCOCC1)O2 | -1.6
CCCNC(=O)N(C)C[C@@H]1Oc2cc(C#Cc3cccc(F)c3)ccc2S(=O)(=O)N([C@H](C)CO)C[C@H]1C | -3.6
CCCNC(=O)N(C)C[C@@H]1Oc2ncc(C#C[C@H](C)O)cc2C(=O)N([C@@H](C)CO)C[C@@H]1C | -2.2
O=C(Nc1ccc(N2CCOCC2)c(S(=O)(=O)Nc2cc(Cl)ccc2Cl)c1)c1cccnc1 | -325.0
CCCNC(=O)N(C)C[C@@H]1Oc2cc(Br)ccc2S(=O)(=O)N([C@H](C)CO)C[C@H]1C | 3.8
COCC(=O)N(C)C[C@H]1Oc2cc(C#Cc3cccnc3)ccc2S(=O)(=O)N([C@@H](C)CO)C[C@H]1C | 58.9*
C[C@H]1CN([C@@H](C)CO)C(=O)c2cc(C#Cc3ccccc3)cnc2O[C@@H]1CN(C)C(=O)c1ccccn1 | 1.8
C[C@@H]1CN([C@@H](C)CO)S(=O)(=O)c2ccc(C#CC3(O)CCCC3)cc2O[C@@H]1CN(C)C(=O)c1cccnc1 | 47.0*
C[C@@H]1CN([C@@H](C)CO)S(=O)(=O)c2ccc(C#Cc3ccc(F)cc3)cc2O[C@@H]1CN(C)S(=O)(=O)c1cn(C)cn1 | -74.2
COCC(=O)N(C)C[C@H]1Oc2cc(-c3ccccc3F)ccc2S(=O)(=O)N([C@@H](C)CO)C[C@H]1C | 55.2*
N/C(Cc1cccc2ccccc12)=N\OC(=O)c1ccc2c(c1)OCO2 | -103.4
CC(C)C(=O)Nc1ccc2c(c1)C(=O)N(C)[C@@H]1CC[C@@H](CC(=O)N[C@H](C)c3ccccc3)O[C@@H]1CO2 | 70.0*
C[C@@H]1CN([C@@H](C)CO)C(=O)c2cc(-c3cncnc3)cnc2O[C@@H]1CN(C)Cc1ccc(F)cc1 | 1.4
O=S(=O)(c1ccccc1F)N1CC[C@@H]2[C@@H](CO)Nc3ccc(-c4ccc(F)cc4)cc3[C@@H]21 | -96.4
CCCNC(=O)N1[C@H](CNC(=O)c2ccc(F)cc2)[C@H](c2ccccc2)[C@@H]1CO | 41.7*
CCC(=O)N(C)C[C@H]1Oc2ncc(C#CCC3CCCC3)cc2C(=O)N([C@@H](C)CO)C[C@@H]1C | 7.0
COc1ccc(-c2cnc3c(c2)C(=O)N([C@@H](C)CO)C[C@@H](C)[C@H](CN(C)Cc2ccccn2)O3)cc1 | -3.5
C[C@@H]1CN([C@H](C)CO)C(=O)c2cc(/C=C/c3ccccc3)cnc2O[C@H]1CN(C)C(=O)Nc1ccccc1F | 3.2
CCOC(=O)Nc1cc2c(c(N)n1)N=C(c1ccccc1)CN2 | -118.9
CCCNC(=O)N(C)C[C@H]1Oc2ncc(C#CCC3CCCC3)cc2C(=O)N([C@@H](C)CO)C[C@H]1C | 5.0
CN1C(=O)c2cc(NC(=O)Cc3cccs3)ccc2OC[C@@H]2O[C@@H](CC(=O)NCC3CCCCC3)CC[C@@H]21 | -195.6
C[C@@H]1CN([C@@H](C)CO)C(=O)c2cc(C#Cc3ccccc3)cnc2O[C@@H]1CN(C)C(=O)c1ccccn1 | 1.8
SMILES | miR122 inh
CCNc1nc(N)nc(Oc2ccc(OCCOc3ccccc3)nn2)n1 | -151.2
C[C@@H]1CN([C@H](C)CO)C(=O)c2cc(C#Cc3ccccn3)cnc2O[C@@H]1CN(C)C(=O)CCN1CCCCC1 | 0.6
C[C@@H]1CN([C@@H](C)CO)C(=O)c2cc(C#Cc3ccc(F)cc3)cnc2O[C@H]1CN(C)C(=O)c1ccccc1F | 0.8
COc1cccc(CNC(=O)C[C@H]2CC[C@@H]3[C@@H](COc4ccc(NC(C)=O)cc4C(=O)N3C)O2)c1 | 53.3*
CCCN(C)C[C@@H]1Oc2ncc(/C=C/c3ccccc3)cc2C(=O)N([C@H](C)CO)C[C@@H]1C | 4.4
C/C=C/c1ccc2c(c1)O[C@H](CN(C)C(=O)c1cccnc1)[C@H](C)CN([C@H](C)CO)S2(=O)=O | -5.0
C[C@@H]1CN([C@@H](C)CO)S(=O)(=O)c2ccc(C3=CCCCC3)cc2O[C@@H]1CN(C)C(=O)Nc1ccc2c(c1)OCO2 | 46.3*
C/C=C/c1ccc2c(c1)O[C@@H](CN(C)S(C)(=O)=O)[C@H](C)CN([C@@H](C)CO)S2(=O)=O | -9.3
C[C@@H]1CN([C@@H](C)CO)C(=O)c2cc(C3=CCCCC3)cnc2O[C@@H]1CN(C)Cc1ccccc1C(=O)O | 4.0
C[C@H]1CN([C@@H](C)CO)S(=O)(=O)c2ccc(C#CC3CC3)cc2O[C@@H]1CN(C)C(=O)C1CC1 | -10.4
COc1cccc(-c2cnc3c(c2)C(=O)N([C@H](C)CO)C[C@H](C)[C@H](CN(C)S(=O)(=O)c2ccc(C)cc2)O3)c1 | -1.2
C[C@@H]1CN([C@@H](C)CO)S(=O)(=O)c2ccc(-c3ccc(C#N)cc3)cc2O[C@H]1CN(C)C(=O)C1CC1 | -37.4
C[C@@H]1CN([C@H](C)CO)S(=O)(=O)c2ccc(C3=CCCCC3)cc2O[C@@H]1CN(C)C(=O)Nc1ccc2c(c1)OCO2 | 31.8*
Cc1noc(C)c1S(=O)(=O)N(C)C[C@@H]1Oc2c(NC(=O)C3CCOCC3)cccc2C(=O)N([C@@H](C)CO)C[C@@H]1C | -95.6
O=C(C1CC1)N(CCN(C(=O)C1CC1)c1ccccc1)c1ccccc1 | 30.4*
CO[C@H]1CN(C)C(=O)c2cc(NC(=O)Nc3ccccc3)ccc2OC[C@@H](C)NC[C@@H]1C | 0.1
CCCNC(=O)Nc1ccc2c(c1)C(=O)N(C)[C@H]1CC[C@@H](CC(=O)NCC3CCCCC3)O[C@@H]1CO2 | 41.7*
COc1cccc(C#Cc2ccc3c(c2)O[C@H](CN(C)S(=O)(=O)c2ccccc2F)[C@@H](C)CN([C@H](C)CO)S3(=O)=O)c1 | -18.8
COc1ccc(-c2ccc3c(c2)O[C@H](CN(C)C(=O)c2ccccc2F)[C@@H](C)CN([C@@H](C)CO)S3(=O)=O)cc1 | -2.0
C[C@@H]1CN([C@H](C)CO)C(=O)c2cc(C#Cc3cccnc3)cnc2O[C@@H]1CN(C)S(C)(=O)=O | -5.9
CCCN1C[C@H](C)[C@@H](OC)CN(C)C(=O)c2ccc(NC(=O)COC)cc2OC[C@H]1C | -0.3
COc1cccc(NC(=O)N(C)C[C@H]2Oc3cc(-c4cccc(C(=O)N(C)C)c4)ccc3S(=O)(=O)N([C@@H](C)CO)C[C@@H]2C)c1 | -43.9
CN1C(=O)c2cc(NC(=O)NCc3ccccc3)ccc2OC[C@@H]2O[C@@H](CC(=O)NCC3CCCCC3)CC[C@@H]21 | -120.0
CCNC(=O)C[C@H]1CC[C@H]2[C@@H](COc3ccc(NC(=O)c4ccccc4)cc3C(=O)N2C)O1 | 50.0*
CCC(=O)N(C)C[C@@H]1Oc2ncc(C#C[C@@H](C)O)cc2C(=O)N([C@@H](C)CO)C[C@@H]1C | -0.3
SMILES | miR122 inh
CCCNC(=O)N1C[C@H](C)[C@H](OC)CN(C)C(=O)c2cc(NS(=O)(=O)CC)ccc2OC[C@@H]1C | -23.7
CC(C)CC#Cc1cnc2c(c1)C(=O)N([C@H](C)CO)C[C@@H](C)[C@H](CN(C)C(=O)NC1CCCC1)O2 | -3.2
CC(C)C#Cc1cnc2c(c1)C(=O)N([C@@H](C)CO)C[C@@H](C)[C@@H](CN(C)Cc1ccccn1)O2 | 7.5
CCCNC(=O)N1C[C@@H]2[C@H](c3ccccc31)[C@@H](CO)N2Cc1cc(F)ccc1F | 35.9*
CCCNC(=O)N(C)C[C@H]1Oc2cc(-c3ccccc3)ccc2S(=O)(=O)N([C@@H](C)CO)C[C@@H]1C | -34.5
CC#CCCCC(=O)Nc1ccccc1C(=O)O | 31.5*

Screens (PubChem)
